# Measurements published in PubChem BioAssay.
# A number with no mark means an inactive call. For part of these data: Measured potencies and affinities stand elsewhere. Calls of active or inactive are those of the source. Unless noted, how the calls were made is not given here.
# Legend:
# [1] = antimalarial activity against Dd2 strain (AID 2302;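 active means growth inhibition above 50% at the single 2 µM test dose, taken to imply half-maximal potency below 2 µM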;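 further: 0% = DMSO untreated growth and 100% = chloroquine plus artemisinin killed control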); details: P. falciparum Dd2 in RBCs, LDH growth readout, 72 h; at 2 µM; stronger effect = higher value
# [2] = human hepatoma cell viability loss – ATP luminescence, cytotoxicity control for P. falciparum antimalarial project, primary screen (AID 2303;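 active means inhibition above 50%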;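 further: 0% = DMSO wells and 100% = digitonin-killed cells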); details: HepG2 viability, 24-48 h, at 10 µM, stronger effect = higher value
# [3] = target: L-lactate dehydrogenase (Plasmodium falciparum (isolate CDC / Honduras)) (UniProt Q27743); test: PfLDH activity inhibition – cell lysate, 3D7 strain, counter-screen for P. falciparum growth inhibition project (AID 2304);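 further: 0% = vehicle and 100% = reference inhibitor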; details: P. falciparum 3D7 crude extract, LDH APAD/NBT absorbance; at 2 µM; stronger effect = higher value
# [4] = inhibition of 3D7 malaria parasite growth – strain 3D7 (AID 2306);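 further: 0% = DMSO wells and 100% = chloroquine plus artemisinin control wells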; details: P. falciparum 3D7 erythrocytic growth, LDH absorbance, 72 h; at 2 µM; stronger effect = higher value
# [5] = target: Calcium-dependent protein kinase 1 (Plasmodium falciparum (isolate 3D7)) (UniProt P62344); test: PfCDPK1 kinase inhibitors, biochemical, TCAMS library (AID 1159585; cut-off not given, nearly all actives have IC50 up to about 0.98 µM;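 further: inhibitors leave more ATP so luminescence rises with inhibition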); details: recombinant PfCDPK1, Kinase-Glo ATP depletion luminescence
# [6] = target: Plasmodium falciparum protein kinase 6 (PK6, PF3D7_1337100) (UniProt Q8IDW1); test: PfPK6 kinase inhibitors, biochemical, TCAMS library (AID 1159586); details: recombinant PfPK6, Kinase-Glo ATP depletion luminescence
# [7] = target: Protein kinase 7 (PK7), Plasmodium falciparum 3D7 (PF3D7_0213400) (UniProt Q7YTF7); test: inhibition of Plasmodium PK7 catalytic activity – biochemical, TCAMS antimalarial set, Kinase-Glo luminescence (AID 1159587); details: recombinant PfPK7, Kinase-Glo ATP depletion luminescence
# [8] = target: Calcium-dependent protein kinase 4 (Plasmodium falciparum (isolate 3D7)) (UniProt Q8IBS5); test: PfCDPK4 kinase inhibitors, biochemical, TCAMS library (AID 1159588; cut-off not given, nearly all actives have IC50 up to about 0.91 µM); details: recombinant PfCDPK4, Kinase-Glo ATP depletion luminescence
# Chain of Calcium-dependent protein kinase 4 (Plasmodium falciparum (isolate 3D7)) (Q8IBS5 whole entry, looked up): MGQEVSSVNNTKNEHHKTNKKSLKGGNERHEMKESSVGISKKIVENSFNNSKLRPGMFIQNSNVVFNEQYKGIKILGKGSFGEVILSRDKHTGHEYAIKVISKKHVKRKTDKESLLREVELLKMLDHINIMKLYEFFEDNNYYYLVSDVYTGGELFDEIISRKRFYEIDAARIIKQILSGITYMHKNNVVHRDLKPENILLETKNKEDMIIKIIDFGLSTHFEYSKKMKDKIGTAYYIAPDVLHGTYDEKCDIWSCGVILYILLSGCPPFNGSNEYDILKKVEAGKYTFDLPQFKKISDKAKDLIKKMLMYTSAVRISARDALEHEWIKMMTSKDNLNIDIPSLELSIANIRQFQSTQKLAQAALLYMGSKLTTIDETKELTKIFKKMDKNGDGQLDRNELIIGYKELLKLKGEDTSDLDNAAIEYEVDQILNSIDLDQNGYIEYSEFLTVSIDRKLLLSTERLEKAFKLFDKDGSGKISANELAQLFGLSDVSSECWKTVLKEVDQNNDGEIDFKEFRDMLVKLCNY
# Chain of Calcium-dependent protein kinase 1 (Plasmodium falciparum (isolate 3D7)) (P62344 whole entry, looked up): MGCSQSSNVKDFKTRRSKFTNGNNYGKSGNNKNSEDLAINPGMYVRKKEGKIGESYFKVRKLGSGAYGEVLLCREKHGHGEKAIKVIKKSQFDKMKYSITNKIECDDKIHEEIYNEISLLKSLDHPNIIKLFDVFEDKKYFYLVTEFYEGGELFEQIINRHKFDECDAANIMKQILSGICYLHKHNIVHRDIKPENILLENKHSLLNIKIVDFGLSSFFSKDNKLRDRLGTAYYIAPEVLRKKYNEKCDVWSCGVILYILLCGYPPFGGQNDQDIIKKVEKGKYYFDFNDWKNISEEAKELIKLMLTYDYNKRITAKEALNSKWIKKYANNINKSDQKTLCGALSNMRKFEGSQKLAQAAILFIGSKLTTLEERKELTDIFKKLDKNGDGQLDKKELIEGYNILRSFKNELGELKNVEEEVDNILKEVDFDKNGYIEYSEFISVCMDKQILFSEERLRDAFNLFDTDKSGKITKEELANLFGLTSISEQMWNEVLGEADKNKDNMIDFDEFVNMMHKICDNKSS
# Chain of Protein kinase 7 (PK7), Plasmodium falciparum 3D7 (PF3D7_0213400) (Q7YTF7 1-343): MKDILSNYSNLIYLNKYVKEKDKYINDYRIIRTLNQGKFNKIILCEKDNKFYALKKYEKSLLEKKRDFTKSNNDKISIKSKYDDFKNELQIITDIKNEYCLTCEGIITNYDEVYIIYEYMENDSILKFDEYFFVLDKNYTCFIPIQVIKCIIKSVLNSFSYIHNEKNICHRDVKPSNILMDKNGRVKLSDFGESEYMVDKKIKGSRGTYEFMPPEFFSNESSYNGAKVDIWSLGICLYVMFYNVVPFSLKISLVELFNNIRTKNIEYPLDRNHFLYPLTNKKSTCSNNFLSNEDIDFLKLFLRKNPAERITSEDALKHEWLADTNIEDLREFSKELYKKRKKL
# Chain of L-lactate dehydrogenase (Plasmodium falciparum (isolate CDC / Honduras)) (Q27743 whole entry, looked up): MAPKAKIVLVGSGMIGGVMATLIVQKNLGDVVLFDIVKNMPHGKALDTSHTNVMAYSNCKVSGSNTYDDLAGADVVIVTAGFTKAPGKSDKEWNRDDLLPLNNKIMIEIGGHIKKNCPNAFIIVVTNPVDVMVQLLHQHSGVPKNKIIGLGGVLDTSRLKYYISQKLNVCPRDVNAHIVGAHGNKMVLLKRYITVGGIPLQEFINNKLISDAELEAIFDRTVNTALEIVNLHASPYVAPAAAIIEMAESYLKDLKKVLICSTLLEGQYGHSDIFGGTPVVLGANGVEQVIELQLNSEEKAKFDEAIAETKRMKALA
# Chain of Plasmodium falciparum protein kinase 6 (PK6, PF3D7_1337100) (Q8IDW1 1-305): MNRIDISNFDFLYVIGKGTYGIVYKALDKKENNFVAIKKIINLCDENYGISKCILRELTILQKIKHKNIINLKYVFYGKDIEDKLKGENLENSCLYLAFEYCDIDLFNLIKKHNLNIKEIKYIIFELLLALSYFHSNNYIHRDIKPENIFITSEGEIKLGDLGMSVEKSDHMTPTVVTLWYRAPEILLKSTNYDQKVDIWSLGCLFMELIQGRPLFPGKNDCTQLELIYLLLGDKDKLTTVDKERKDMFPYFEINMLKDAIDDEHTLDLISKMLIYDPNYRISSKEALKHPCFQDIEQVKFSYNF
Structure (SMILES),growth inhibition [1],inhibition [2],inhibition [3] [%],growth inhibition [4],outcome [5],outcome [6],outcome [7],outcome [8]
OC(CNCc1ccccc1OCc1ccccc1)c1cccc(Br)c1 (stereo unspecified),97% (active),-1%,0,100% (active),inactive,inactive,inactive,inactive
COc1c(C2CCN(CCCCNC(=O)c3cc(-c4ccc(Cl)cc4)oc3C)CC2)ccc2c1CCCC2,27%,93% (active),2,97% (active),inactive,inactive,inactive,inactive
COc1ccccc1C1CCN(C2CCC(NC(=O)/C=C/c3ccc(C(F)(F)F)cc3)CC2)CC1 (stereo unspecified),7%,57% (active),4,88% (active),inactive,inactive,inactive,inactive
CN(C)c1ccc(-c2ccc(C(=O)NC3CCN(Cc4ccc(C(C)(C)C)cc4)CC3)s2)cc1,59% (active),35%,-4,95% (active),inactive,inactive,inactive,inactive
CC1(C)CC(NCCCCCCCOc2ccc(OCc3ccccc3)cc2)CC(C)(C)N1,73% (active),99% (active),0,100% (active),inactive,inactive,inactive,inactive
CCn1cc(C(=O)O)c(=O)c2cc(F)c(N3CCN(S(=O)(=O)c4ccc(N)cc4)CC3)cc21,79% (active),-2%,4,90% (active),inactive,inactive,inactive,inactive
CC(=O)N(C)/N=C/[C@H](CCc1ccccc1)NC(=O)[C@H](CC(C)C)NC(=O)c1cccc(OCCN2CCOCC2)c1,65% (active),5%,5,89% (active),inactive,inactive,inactive,inactive
C#CCCOc1ccc2ccccc2c1CNCCCCCCNCc1c(OCCC#C)ccc2ccccc12,65% (active),100% (active),2,100% (active),inactive,inactive,inactive,inactive
NCC1CCCN1Cc1cccc(-c2cccc(-c3nc4ccc(F)cc4[nH]3)c2)c1 (stereo unspecified),65% (active),10%,5,101% (active),inactive,inactive,inactive,inactive
COc1ccc(NC(=O)/C=C/c2cc(F)cc(C(F)(F)F)c2)cc1OCCN(C(C)C)C(C)C,21%,18%,-3,97% (active),inactive,inactive,inactive,inactive
CC(=O)NCCNc1nccc(N2CCc3ncnc(Nc4ccc(OCc5ccccn5)c(Cl)c4)c3C2)n1,99% (active),-12%,10,99% (active),inactive,inactive,inactive,inactive
COc1ccc(CSC2CCCCC23NC(=S)NC3=S)cc1 (stereo unspecified),-3%,-5%,-1,97% (active),inactive,inactive,inactive,inactive
Cc1ccc(NC(=O)N2CCN(CCCCCNC(=O)/C=C/c3ccc(Cl)c(Cl)c3)CC2)cc1C,-5%,7%,0,94% (active),inactive,inactive,inactive,inactive
CCN(CC)CCN(Cc1ccc(-c2ccc(Br)cc2)cc1)C(=O)Cn1c(CCc2cccc(F)c2F)nc(=O)c2ccccc21,74% (active),37%,1,98% (active),inactive,inactive,inactive,inactive
CCN(CCCN1CCCCC1)c1cc(C)nc(Nc2ccc(C(C)C)cc2)n1,51% (active),34%,2,100% (active),inactive,inactive,inactive,inactive
CN1CCN(CC(O)CNC(=O)Nc2ccc(Cl)cc2)CC1 (stereo unspecified),98% (active),1%,-3,99% (active),inactive,inactive,inactive,inactive
CCCc1cc(Cc2cnc(N)nc2N)ccc1OCCCCCC(=O)O,-2%,3%,1,97% (active),inactive,inactive,inactive,inactive
Cc1cc(F)ccc1C1CCN(CCCCNC(=O)c2ccc(NC(=O)c3ccc(Cl)cc3)cc2)CC1,79% (active),19%,0,101% (active),inactive,inactive,inactive,inactive
COc1ccc(Oc2ccc(-c3c(C)[nH]c(C)cc3=O)cc2)cc1,88% (active),-12%,-3,93% (active),inactive,inactive,inactive,inactive
COc1ccccc1CCN1CCC(CN(C)Cc2ccc(O)c(Cl)c2)CC1,52% (active),19%,-3,101% (active),inactive,inactive,inactive,inactive
CCN1CCN(c2cc(C)c3cc(NC(=O)c4ccc(Br)o4)ccc3n2)CC1,13%,-8%,-7,98% (active),inactive,inactive,inactive,inactive

Structure (SMILES),growth inhibition [1],inhibition [2],inhibition [3] [%],growth inhibition [4],outcome [5],outcome [6],outcome [7],outcome [8]
COc1ccc2nccc(N3CCC(SCCNCc4ccc5c(n4)NC(=O)CS5)C3)c2n1 (stereo unspecified),100% (active),34%,2,95% (active),inactive,inactive,inactive,inactive
CCCCCCCCCCN1C(=O)C2C(CCCCNC(C)=O)NC3(C(=O)N(Cc4ccc(C(C)(C)C)cc4)c4ccccc43)C2C1=O (stereo unspecified),65% (active),3%,-3,86% (active),inactive,inactive,inactive,inactive
Nc1nccc2ccc(-c3cccc(OCc4ccccc4)c3)cc12,81% (active),47%,5,101% (active),inactive,inactive,inactive,inactive
CCOC(=O)C1=C(C)NC(C)=C(C(=O)OCC)C1(C(=O)OCc1ccccc1)c1cccc(C(F)(F)F)c1,60% (active),-17%,5,88% (active),inactive,inactive,inactive,inactive
COc1ccc(NC(=O)Nc2ccc(C)c(-c3ccc(C(=O)Nc4ccncc4)cc3)c2)cc1,50% (active),39%,4,99% (active),inactive,inactive,inactive,inactive
COc1cccc(OC)c1OCCCOc1c(C)nc(N)nc1N,-1%,31%,0,97% (active),inactive,inactive,inactive,inactive
COc1ccc(-c2nc3cccnc3n2CC(=O)Nc2c(C)cc(C)cc2C)c(OC)c1,21%,77% (active),1,91% (active),inactive,inactive,inactive,inactive
COc1cc(C)ccc1S(=O)(=O)N1CCCCC(c2ccc(C(F)(F)F)cc2)=N1,89% (active),16%,-1,92% (active),inactive,inactive,inactive,inactive
Cc1cccc2[nH]c(-c3cccc(-c4ccc(NC(=O)c5cnccc5C(F)(F)F)cc4)c3)nc12,37%,60% (active),-3,100% (active),inactive,inactive,inactive,inactive
CC(C)(C)OC(=O)N1CCC(C2CCN(C(=O)OC(C)(C)C)CC2)CC1,28%,-6%,1,86% (active),inactive,inactive,inactive,inactive
COc1cccc(C2=CC(C)(C)Oc3cc(OCCN(C)C)ccc32)c1,96% (active),57% (active),-4,97% (active),inactive,inactive,inactive,inactive
O=C(NC1CCN(Cc2ccccc2)CC1)c1ccc(-c2nc3cc(Cl)c(F)cc3[nH]2)cc1,100% (active),13%,3,100% (active),inactive,inactive,inactive,inactive
O=C(Nc1cccc(-c2ccc(-c3nc4ccc(C(F)(F)F)cc4[nH]3)cc2)c1)c1csnn1,93% (active),23%,3,98% (active),inactive,inactive,inactive,inactive
Cc1cc(N[C@@H](C)C(=O)Nc2ccccc2)nc(NCCc2ccc(F)cc2)n1,43%,33%,-2,100% (active),inactive,inactive,inactive,inactive
COc1ccc(-c2nc(NC(=O)Cc3cccc(OC)c3)sc2C)cc1,77% (active),1%,-3,101% (active),inactive,inactive,inactive,inactive
COc1cc2nc(-c3ccccc3)nc(N3CCN(C(=O)c4ccco4)CC3)c2cc1OC,87% (active),-7%,7,89% (active),inactive,inactive,inactive,inactive
O=C(Nc1cccc(CN2CCN(Cc3ccc(O)cc3)CC2)c1)c1cccc(C(F)(F)F)c1,15%,21%,2,91% (active),inactive,inactive,inactive,inactive
Cc1ccc(C(=O)Cn2nc(-c3ccc(C)c(S(=O)(=O)N4CCCCC4)c3)ccc2=O)cc1,76% (active),6%,-5,99% (active),inactive,inactive,inactive,inactive
CCNc1cc(C(=O)N[C@@H](Cc2ccccc2)[C@H](O)CNC(C)C)cc(N2CC(c3ccccc3)CCS2(=O)=O)c1 (stereo partly specified),99% (active),0%,-1,98% (active),inactive,inactive,inactive,inactive
CN(c1ccc2c(c1)nc(Nc1cc(C(C)(C)C)on1)n2C)c1ccnc(Nc2ccc(CS(C)(=O)=O)cc2)n1,13%,77% (active),-6,89% (active),inactive,inactive,inactive,inactive
O=C(Nc1ccc(S(=O)(=O)N2CCCCC2)cc1)c1cc(-c2ccccc2O)n[nH]1,81% (active),13%,-2,94% (active),inactive,inactive,inactive,inactive
